Bioassay records from PubChem BioAssay.
Compounds with a hit are over-represented: about 4.9% of the library has one in this group of screens.
dFosB activator = enhances mouse delta FosB homodimer DNA binding; P13346; purified delta FosB, TAMRA-CDK5 oligo fluorescence polarization; percent of positive-control signal above neutral wells; activation, % at 25 µM; 340,000 tested, 0.99% active;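 active = mean activation above about 17%, with every replicate also reaching it, limit read from the data, passing the limit was not always enough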
Target sequence (P13346 whole entry, looked up): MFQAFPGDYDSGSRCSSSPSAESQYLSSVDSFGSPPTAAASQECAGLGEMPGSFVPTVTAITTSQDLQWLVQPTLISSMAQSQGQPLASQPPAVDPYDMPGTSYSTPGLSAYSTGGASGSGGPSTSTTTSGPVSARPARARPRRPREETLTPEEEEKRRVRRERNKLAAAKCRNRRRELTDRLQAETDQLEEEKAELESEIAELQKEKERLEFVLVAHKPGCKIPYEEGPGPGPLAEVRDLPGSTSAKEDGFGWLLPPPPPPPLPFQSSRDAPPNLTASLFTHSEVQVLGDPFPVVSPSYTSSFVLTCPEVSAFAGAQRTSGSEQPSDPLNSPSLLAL
MPTP inh = blocks calcium-induced mitochondrial swelling; 360,000 tested, 1.4% active; AID 602449; inhibition, % at 10 µM; isolated mouse mitochondria, Ca2+ swelling absorbance, 30 min;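 active = inhibition of 50% or more, scaled per plate between neutral and stimulator controls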;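 also: 0% = DMSO wells given calcium and 100% = 1 mM EGTA wells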
HSF1 activator = increases HSF-1 driven luciferase reporter signal | NIH3T3-HGL HSF-1 luciferase reporter, MG132, 8 h; 100% = twice DMSO control signal | activation, % at 9 µM | 300,000 tested, 1.7% active;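 active = mean replicate activation of at least 50% with a set share of replicates each reaching 50%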;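 also: 0% = median of the neutral control wells and 100% = twice that signal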
HSP90 inh = blocks HSP90-mediated luciferase refolding in reticulocyte lysate. 290,000 tested, 0.91% active. AID 1789. Rabbit reticulocyte lysate, luciferase refolding luminescence, 3 h. inhibition, % at 5.6 µM;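 active = inhibition above the screen-wide mean plus 3 SD, computed separately per campaign, cut at about 16% in these data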;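 also: 0% = DMSO wells and 100% = 60 µM geldanamycin wells; inhibitors lower the luminescence because luciferase stays unfolded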
Platelet DG rel = platelet dense granule release activity. inhibition, %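 (compounds screened at 7.5 µM in platelet-rich plasma)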. human platelet-rich plasma, SFLLRN dense granule ATP release, luminescence. 300,000 tested, 0.22% active;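 active = mean replicate score, as percent of positive control, at or above 50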
HSF1 inhib = HSF1 inhibition; NIH3T3-HGL HSE-luciferase, MG132-induced, luminescence 8 h; active compounds read low; activity change, negative = inhibition, % at 7.5 µM (by protocol); 300,000 tested, 0.77% active; AID 2098;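 active = more than half of replicate wells show activity change below -50%, luminescence cut by over half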;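 also: luciferase reports HSF-1 transcriptional activity via heat shock element; 0% = median of DMSO wells and -100% = zero luminescence signal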
Rh123 counter = membrane potential counter-screen of mitochondrial pore inhibitors; shares compounds with MPTP inh; 5,000 tested, 78% active; isolated mitochondria, Rhodamine 123 fluorescence; inhibition, % at 10 µM; AID 624504; in the data active = inhibition above about 22%;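 also: 0% = DMSO vehicle and 100% = positive control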
MPTP swell DR = dose response confirmation of mitochondrial permeability transition pore inhibitors; shares compounds with MPTP inh; isolated mitochondria swelling, absorbance; IC50, µM; 780 tested, 58% active; AID 651561; in the data active = IC50 below about 20 µM
MPTP cs DR = active in counter-screen for permeability transition pore inhibitors; shares compounds with MPTP inh; isolated mitochondria counterscreen, fluorescence read-out; IC50, µM; 780 tested, 49% active; AID 651564; in the data active = IC50 below about 80 µM
* marks the source's active call; other numbers are inactive results; i = inactive; . = no result given.

SMILES	dFosB activator	MPTP inh	HSF1 activator	HSP90 inh	Platelet DG rel	HSF1 inhib	Rh123 counter	others
Cc1ccc(NC(=O)Nc2ccon2)cc1Cl	9	7	7	-1	4	5	.
COC(=O)c1c(NC(=S)Nc2ccccc2Cl)sc(C)c1C	-3	56*	33	1	-6	41	70*
NCC/C=C1/c2ccccc2CSc2ccccc21	0	88*	-3	5	-2	-11	-9	MPTP swell DR=6.8*;MPTP cs DR=>80
O=C(NC(=S)Nc1ccccc1N1CCOCC1)c1ccc(-c2ccccc2F)o1	-7	1	10	-1	24	-2	.
COc1ccc(Cc2nnc(Nc3ccccc3OC)[nH]c2=O)cc1	2	0	7	-1	5	8	.
COC(=O)c1ccc(Cl)c(NC(=O)NC23CC4CC(CC(C4)C2)C3)c1	-1	94*	3	-1	-3	0	83*
Cc1c(P(=S)(c2ccccc2)c2ccccc2)[n+]2ccccc2n1C/C=C/c1ccccc1	.	0	.	.	.	.	.
COc1ccccc1NC(=O)Nc1ccc(F)c(F)c1	4	81*	32	-1	14	6	68*
COc1ccc(CNC(=O)c2cccc3c(-c4ccc(F)c(F)c4)coc23)cc1OC	.	88*	.	.	.	.	80*
COc1ccccc1C(CC(=O)c1ccccc1)C(=O)c1ccccc1 (stereo unspecified)	.	-1	.	.	.	.	.
CCCCc1ccc(N/C(N)=N/c2nc(C)cc(C)n2)cc1	.	87*	-21	1	-5	-10	89*
CCOC(=O)c1c(C)cc(O)cc1O	-1	0	.	.	.	.	.
COc1ccc(C(=O)Nc2nc3ccc(OC)cc3s2)cc1	-13	0	19	4	2	11	.
C/C(=N\Nc1ccccn1)c1ccc(S(=O)(=O)NCc2ccco2)cc1	1	-2	9	-4	-6	14	.
Cc1ccc(NC(=O)CNc2ccc(Cl)c(Cl)c2)cc1S(=O)(=O)N(C)C	-7	96*	3	3	-5	-1	94*
CCOC(=O)c1c(NC(=O)C2CCCCC2)sc2c1CCN(CC)C2	-8	58*	-15	-3	-1	-1	-9	MPTP swell DR=15*;MPTP cs DR=>80
COc1cc2[nH]c(=O)n(CCCC(=O)N3CC=C(c4ccccc4)CC3)c(=O)c2cc1OC	-18	0	22	-3	-1	-5	.
COc1ccc(CC(=O)Nc2cccc(-c3csc(C)n3)c2)cc1	-4	104*	18	6	3	-2	4	MPTP swell DR=>100;MPTP cs DR=>80
S=C(Nc1ccc(Oc2ccccc2)cc1)N1CCN(c2ccccn2)CC1	-1	80*	-10	0	7	-6	79*
CCc1ccccc1NC(=O)C1C(c2ccccc2)C1(Cl)Cl (stereo unspecified)	-4	51*	31	-1	22	6	76*
Cc1cccc(C)c1N1CCN(C(c2cc3ccccc3o2)c2nnnn2C(C)(C)C)CC1 (stereo unspecified)	.	87*	.	.	.	.	57*
O=S(=O)(Nc1ccc(-n2cnnn2)cc1)c1ccc(Cl)s1	-4	-2	.	.	.	.	.
O=C(Nc1ccc(F)cc1)C1C(c2ccccc2)C1(Cl)Cl (stereo unspecified)	-7	92*	9	-5	0	-1	90*
CCOc1ccc(NC(=O)CN(C)C(=O)C2CCN(C(=O)Nc3ccccc3)CC2)cc1OCC	-16	1	.	.	.	.	.
CCCn1c(-c2nonc2N)nc2ccccc21	0	0	-29	-1	2	-23	.
